Calls of active or inactive are those of the source.

NADPH oxidase 2 (Homo sapiens), sequence (P04839 whole entry, looked up): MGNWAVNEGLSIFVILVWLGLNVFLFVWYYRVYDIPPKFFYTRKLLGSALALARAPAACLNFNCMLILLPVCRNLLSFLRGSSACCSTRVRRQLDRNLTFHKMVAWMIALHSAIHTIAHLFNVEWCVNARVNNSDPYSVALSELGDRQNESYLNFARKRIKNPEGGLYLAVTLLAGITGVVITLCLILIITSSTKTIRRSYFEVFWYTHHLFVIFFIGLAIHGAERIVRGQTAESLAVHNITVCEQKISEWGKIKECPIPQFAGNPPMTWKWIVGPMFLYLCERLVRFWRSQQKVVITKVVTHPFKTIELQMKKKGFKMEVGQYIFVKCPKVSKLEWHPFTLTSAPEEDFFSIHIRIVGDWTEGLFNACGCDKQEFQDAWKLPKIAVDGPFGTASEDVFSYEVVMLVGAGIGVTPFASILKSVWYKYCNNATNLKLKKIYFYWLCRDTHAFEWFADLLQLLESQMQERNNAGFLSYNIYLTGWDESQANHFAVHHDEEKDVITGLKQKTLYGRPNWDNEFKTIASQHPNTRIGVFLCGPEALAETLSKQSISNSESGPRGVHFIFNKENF

Tested on in the first assay: not listed separately
The assay is described as follows: S6 kinase pathway phospho-S6 level changes – cell-based, A549, cytoblot, luminescence, serum-stimulated, primary screen (AID 1158).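 Also: serum-stimulated A549 lung adenocarcinoma cells; signal is phosphorylated S6 detected by cytoblot immunostaining with HRP secondary.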 As to conditions: 5 h, higher = more signal.
With `CCCCCN1CC=CC23O[C@@H]4/C=C\CCCOC(=O)C4[C@H]2C(=O)N(C(C)CO)[C@@H]3C1=O` (stereo not given in full), the z-score turned out to be 0.566.

Compound `COC(=O)c1c(CC[C@@H](CO)NC(=O)N2CCC[C@H]2Cn2cc(C3(O)CCCCC3)nn2)oc(C(C)=O)c1C(=O)OC` registered a z-score of -0.0302. Take `CCCCNC(=O)c1ccc(C#CC(C)(C)C)c(OC(C)=O)c1`: the z-score was 0.355. `COc1ccccc1CN1C(=O)c2ccccc2[C@](Cc2ccccc2I)(C(=O)O)[C@@H]1c1ccc(CO)cc1`: the z-score was -0.523.

Another assay concerns the target NADPH oxidase 2 (Homo sapiens) (UniProt P04839). In words: compounds shifting NOX2 Amplex Red fluorescence – cell-based, HEK293-NOX2, PMA-stimulated, NOX inhibitor project, primary screen (AID 1159). Also: test concentration not given here. Conditions: 45 min, higher = more signal, called active from +8 up or from −8 down.
For `COC(=O)[C@@]1(Cc2ccc(OC)cc2)[C@H]2c3cc(C(=O)N(C)C)n(Cc4ccc(C)o4)c3C[C@H]2CN1C(=O)c1ccccc1`, the z-score is -0.351 (inactive).

As for `CCCCCN1CC=CC23O[C@@H]4/C=C\CCC(C)OC(=O)C4[C@H]2C(=O)N(C(CO)C(C)C)[C@@H]3C1=O` (stereo not given in full), the z-score is 1.36 (inactive). For `CCOC(=O)C[C@H]1[C@H](OC(=O)c2ccccc2-c2ccccc2)[C@@H](NC(=O)c2ccc3ccccc3n2)c2cc(OCCCO)ccc2N1C(=O)Cc1ccc(OC)cc1`, the z-score is 0.0348 (inactive).

In the case of `O=C1OCCC/C=C\[C@H]2OC34C=CCN(c5ccc6ccccc6c5)C(=O)[C@H]3N(CCO)C(=O)[C@@H]4C12` (stereo not given in full), the z-score was 0.356 (inactive). Consider `O=C1N(Cc2ccccc2)c2ccccc2C[C@]12N=C(c1ccc(OCCCO)cc1)O[C@@H]2c1ccccc1`, for which the z-score was -0.73 (inactive).

As for `O[C@@H](Cc1ccccc1)[C@@H](/C=C/C1CC1)N(CC#Cc1ccccc1)Cc1ccccc1Br`, the z-score was -0.612 (inactive). Turning to `O=C(C1N=C(c2ccc(OCCCO)cc2)N(c2ccccc2)O1)N1CCCCC1` (stereo not given), the z-score is 1.12 (inactive). On to `CC(C)[Si]1(C(C)C)OCc2cc(-c3ccc(-c4ccc(Cl)c(Cl)c4)o3)nc(-c3ccccc3)c21`, for which the z-score was 0.237 (inactive).

Turning to `COc1ccc([Si](C)(C)[C@@H]2[C@@H](CCO)O[C@]3(C(=O)N(Cc4ccccc4)c4ccc(NC(=O)[C@H](C)O)cc43)[C@H]2C)cc1`, the z-score was 0.77 (inactive). For the compound `COc1cc(NN2C(C(O)c3ccc(N(C)C)cc3)C=CC3C(=O)N(c4ccccc4)C(=O)C32)cc(OC)c1OC` (stereo not given), the z-score was -2.65 (inactive). As to `Cn1cccc1C(O)C1C=CC2C(=O)N(c3ccccc3)C(=O)C2N1Nc1ccccc1` (stereo not given), the z-score is -1.34 (inactive). Turning to `CCOC(=O)C=Cc1cccc(C)c1O`, the z-score was -5.05 (inactive). Same read-out and setting: next, `COC(=O)C1=CC(CCCO)=CC(c2cccs2)N(Cc2cccc(OC(F)(F)F)c2)C=C1C(=O)OC` (stereo not given): -0.244 (inactive); `[N-]=[N+]=Nc1ccccc1[C@@H]1OC(c2ccc(OCCCO)cc2)=N[C@]1(Cc1ccccc1)C(=O)N1CCCCC1`: -1.43 (inactive); `C=CCNC(=O)[C@@H]1[C@H]2C(=O)O[C@H](c3ccccc3)[C@H](c3ccccc3)N2[C@H](c2ccc(O)cc2)[C@@]12C(=O)N(C(=O)OCCOC)c1ccc(C#CC3=CCCCC3)cc12`: 1.61 (inactive).

As for `CCOC(=O)C[C@H]1[C@H](OC(=O)c2cc3ccccc3oc2=O)[C@@H](NC(=O)CC(C)C)c2cc(OCCCO)ccc2N1C(=O)c1ccc2ccccc2n1`, the z-score was 1.01 (inactive). With `NCCCCCNC(=O)[C@@H]1C[C@@H]2C(=O)N[C@@H](CCCCN)C(=O)N2[C@@H]1c1ccc(O)cc1`, the z-score was 1.5 (inactive). For the compound `CC(C)C(CO)N1C(=O)[C@@H]2C3C(=O)OCCC/C=C\[C@H]3OC23C=CCN(Cn2nnc4ccccc42)C(=O)[C@@H]13` (stereo not given in full), the z-score was 1.23 (inactive). For `[N-]=[N+]=NCc1ccccc1C[C@@]1(C(N)=O)N=C(c2ccc(OCCCO)cc2)O[C@@H]1c1ccccc1`, the z-score was -2.31 (inactive). The same measure, in the same setting: the result for `CCOC(=O)C[C@H]1[C@H](OC(=O)c2ccc(C(=O)c3ccccc3)cc2)[C@@H](NC(=O)CC(C)C)c2cc(OCCCO)ccc2N1C(=O)c1ccccc1` reads 1.49 (inactive); that for `CC(C)[Si](C#C[Si](C(C)C)(C(C)C)C(C)C)(O[C@H](c1ccccc1)c1cn(Cc2ccccc2)nn1)C(C)C`, -0.734 (inactive); that for `COC(=O)C/C=C/C[C@]1(O)C(=O)N(C)c2ccccc21`, -0.563 (inactive). For `CN1C(=O)C2C=CC(C(O)c3cccn3C)N(Nc3ccc([N+](=O)[O-])cc3[N+](=O)[O-])C2C1=O` (stereo not given), the z-score was -0.797 (inactive). Take `C=CCN1Cc2ccccc2[C@@H]2OC(c3ccc(OCCCO)cc3)=N[C@]2(CC=C)C1=O`: the z-score is -1.98 (inactive). On the same count and under the same terms, next, `CCCC=C(CCC)[C@@H](NP(=O)(c1ccccc1)c1ccccc1)c1ccc(-c2ccccc2)cc1`: -1.02 (inactive). As for `C=C(COC)C(=O)CC[C@@H](OC(C)=O)c1cccc(OCCO)c1`, the z-score is 0.212 (inactive). Still for that read-out and setting: the result for `CCOC(=O)C1=CC[C@@H](c2ccccc2F)N(S(=O)(=O)c2ccc(C)cc2)[C@H]1c1ccccc1` reads 0.941 (inactive). In the case of `O=C1O[C@H](c2ccccc2)[C@H](c2ccccc2)N2[C@H]1[C@@H](C(=O)O)[C@]1(C(=O)Nc3ccc(C#CCCO)cc31)[C@H]2c1ccccc1OCCO`, the z-score was 1.93 (inactive).

Take `COc1cc2c(cc1O)C(C1CC1)N(C)CC2` (stereo not given): the z-score is -4.61 (inactive). Regarding `COC(=O)[C@@]1(Cc2ccc(OC)cc2)[C@H]2c3cc(C(=O)N4CCCC4)n(CCO)c3C[C@H]2CN1C(=O)c1ccccc1`, the z-score was -0.0722 (inactive). In the case of `[N-]=[N+]=Nc1ccccc1C[C@]1(C(=O)N2CCOCC2)COC(c2ccc(OCCCO)cc2)=N1`, the z-score is -3.84 (inactive).

Consider `O=C1C2C=CC(C(O)c3ccco3)N(Nc3ccccc3F)C2C(=O)N1c1ccccc1` (stereo not given), for which the z-score is -0.73 (inactive). Consider `CCCCCN1CC=CC23O[C@@H]4/C=C\CCCOC(=O)C4[C@H]2C(=O)N(C(C)CO)[C@@H]3C1=O` (stereo not given in full), for which the z-score was 0.825 (inactive). Still for that read-out and setting: next, `COC(=O)c1c(CC[C@@H](CO)NC(=O)N2CCC[C@H]2Cn2cc(C3(O)CCCCC3)nn2)oc(C(C)=O)c1C(=O)OC`: -0.645 (inactive).

Take `CCCCNC(=O)c1ccc(C#CC(C)(C)C)c(OC(C)=O)c1`: the z-score is -0.137 (inactive). Take `COc1ccccc1CN1C(=O)c2ccccc2[C@](Cc2ccccc2I)(C(=O)O)[C@@H]1c1ccc(CO)cc1`: the z-score was 1.03 (inactive).

The values are drawn from PubChem BioAssay.
